# Source: PubChem BioAssay (several laboratories)
# m5-HT2A agonist: activates the mouse 5-HT2A serotonin receptor; P35363; CHO-K1 mHTR2A beta-arrestin complementation, luminescence; percent of 30 µM serotonin response; activation, % at 7.6 µM; 360,000 tested, 0.66% active; AID 624169;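 active = activation above a run cutoff, the mean activation of all tested compounds plus 3 SD, cut at about 14% in these data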;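 note: 0% = plate median of compound wells and 100% = 30 µM serotonin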
# NOD2-RIPK2 inh: blocks binding of human NOD2 to RIPK2. O43353. CHO BLA complementation NOD2-RIPK2, CCF4 ratio. inhibition, % at 4.98 µM. 360,000 tested, 0.38% active. AID 624267; in the data active = inhibition above about 21%;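 note: 0% = vehicle only and 100% = reference blocker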
# ANO1 activ: mouse TMEM16A channel activation, primary screen. Q8BHY3. HEK293 TMEM16A/YFP-H148Q/I152L, iodide quench fluorescence; hits give low values. B-score at 10 µM. 340,000 tested, 0.3% active. AID 623877;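 active = fluorescence-ratio B-score plate-corrected deviation score at least 3 library SD below zero, with starting fluorescence score within 5 deviations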;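 note: channel opened by trigger with iodide after compound preincubation; score built on the fluorescence ratio of max minus min over baseline; more negative score means more quench and so TMEM16A activation or potentiation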
# Target sequence (Q8BHY3 whole entry, looked up): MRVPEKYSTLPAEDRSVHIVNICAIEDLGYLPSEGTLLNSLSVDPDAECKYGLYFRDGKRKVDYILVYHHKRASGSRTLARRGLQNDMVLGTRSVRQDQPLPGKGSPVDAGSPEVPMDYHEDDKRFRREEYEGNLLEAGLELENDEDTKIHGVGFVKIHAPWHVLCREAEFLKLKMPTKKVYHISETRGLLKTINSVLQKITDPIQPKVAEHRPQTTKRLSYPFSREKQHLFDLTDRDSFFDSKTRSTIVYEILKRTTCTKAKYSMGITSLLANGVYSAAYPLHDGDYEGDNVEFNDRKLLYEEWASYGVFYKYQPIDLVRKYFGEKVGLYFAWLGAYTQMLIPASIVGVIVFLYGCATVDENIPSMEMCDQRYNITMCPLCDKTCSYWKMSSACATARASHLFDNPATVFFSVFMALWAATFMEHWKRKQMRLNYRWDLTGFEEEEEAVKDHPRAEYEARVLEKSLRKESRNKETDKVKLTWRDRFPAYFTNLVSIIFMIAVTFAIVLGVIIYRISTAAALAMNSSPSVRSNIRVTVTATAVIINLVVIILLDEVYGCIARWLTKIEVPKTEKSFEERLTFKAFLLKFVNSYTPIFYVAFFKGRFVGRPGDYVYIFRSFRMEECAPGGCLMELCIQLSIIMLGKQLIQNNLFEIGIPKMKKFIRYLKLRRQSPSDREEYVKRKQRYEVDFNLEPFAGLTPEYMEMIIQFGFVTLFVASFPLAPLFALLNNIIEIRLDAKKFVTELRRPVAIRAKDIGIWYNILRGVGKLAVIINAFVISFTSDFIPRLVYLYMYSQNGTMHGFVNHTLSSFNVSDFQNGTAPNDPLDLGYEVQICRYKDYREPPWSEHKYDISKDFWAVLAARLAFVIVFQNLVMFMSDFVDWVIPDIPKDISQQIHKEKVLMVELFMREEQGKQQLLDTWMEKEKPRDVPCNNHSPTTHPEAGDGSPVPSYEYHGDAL
# TMEM16A inh: blocks the mouse calcium-activated chloride channel TMEM16A. AID 588511. HEK293 TMEM16A/YFP iodide influx fluorescence, ionomycin. 310,000 tested, 1.2% active. Q8BHY3. normalized B-score (activity score, 25-100; higher = stronger inhibition) at 10 µM;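 active = ratio plate-corrected score three or more library SD toward inhibition, starting fluorescence score within five deviations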;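 note: score derived from kinetic fluorescence span divided by baseline fluorescence per well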
# TLR9-MyD88 inh: TLR9-MyD88 interaction inhibition | Q9NR96+Q99836 | CHO BLA complementation TLR9-MyD88, CCF4 FRET ratio | inhibition, % at 4.98 µM | 340,000 tested, 0.21% active;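 active = inhibition above the mean over all tested compounds plus 3 SD, cut at about 21% in these data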;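 note: 0% = DMSO only wells and 100% = clavulanate BLA inhibitor control wells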
# TLR4 MyD88 comp: inhibitors of human TLR4-MyD88 binding; inhibition, % at 8.4 µM; O00206+Q99836; HeLa CL3-4 TLR4/MyD88 BLA complementation, FRET ratio; 200,000 tested, 0.18% active; in the data active = inhibition above about 25%;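 note: 0% = vehicle and 100% = reference inhibitor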
# Starred values were filed as active, the others as inactive; i = inactive; . = no result shown. In the library only some 2.4% were active in any assay of this set; here they are far more common.
SMILES,m5-HT2A agonist,NOD2-RIPK2 inh,ANO1 activ,TMEM16A inh,TLR9-MyD88 inh,TLR4 MyD88 comp
O=C(O)CCC(=O)Nc1ccc(S(=O)(=O)c2ccc(NC(=O)CCC(=O)O)cc2)cc1,-9.7,-18.9,i,i,4.4,.
CCCn1c(N)c(N(CCOC)C(=O)C(C)Oc2ccc(F)cc2)c(=O)[nH]c1=O (configuration not stated),1.9,-12.8,i,i,4.9,.
CCN=c1scc(-c2ccc3c(c2)NC(=O)CO3)n1N=C1CCCC1,7.6,-13.3,i,100*,-1.3,1.4
CC(NC(=O)c1cc2cc(Br)ccc2oc1=N)c1ccccc1 (configuration not stated),2.0,-9.1,i,25*,4.7,.
O=[N+]([O-])/C=C/c1c(OCc2ccccc2)ccc2ccccc12,-10.0,82.2*,i,i,27.2*,13.2
CCOC(=O)c1sc2nc(SCC#N)n(CCCN3CCCC3=O)c(=O)c2c1C,0.1,-8.1,i,i,-11.9,-18.9
Cc1ccc(NC(=O)c2sc(N)nc2-c2ccccc2)cc1C,-5.6,-9.9,i,i,2.0,-7.0
COc1ccc(CCNC(=O)c2cc(S(=O)(=O)N3CCOCC3)cn2C)cc1OC,-1.6,1.4,i,i,5.7,.
Cc1ccc(S(=O)(=O)NC(=O)c2ccc(F)cc2)c(C)c1,-3.1,1.8,i,i,-6.2,.
Cc1ccc2oc(-c3cccc(NC(=O)Cn4cnc5c(=O)n(C)c(=O)n(C)c54)c3)nc2c1,.,.,.,100*,.,9.7
C[C@H]1CN([C@@H](C)CO)S(=O)(=O)c2ccc(Br)cc2O[C@@H]1CN(C)Cc1cccc(F)c1,-2.1,-1.1,.,.,-3.0,.
Cc1cc(=O)oc2cc(OCc3nnc(-c4ccccc4Br)o3)ccc12,1.5,-0.4,i,i,-3.1,-0.3
COc1ccc(C)cc1NC(=O)CN1C(=O)c2ccccc2S1(=O)=O,-4.1,4.1,i,i,1.8,.
O=c1ncn(-c2ccccc2C(F)(F)F)c2ncccc12,5.4,-4.0,i,i,-3.4,-9.6
Cc1ccc2cc(CCNC(=O)c3ccc(S(=O)(=O)N4CCOCC4)cc3)c(=O)[nH]c2c1C,12.4,-2.6,i,i,-3.4,.
Cc1nn(C(=O)c2nn(C)cc2[N+](=O)[O-])c(C)c1Br,29.9*,-6.8,i,i,-4.4,6.2
CC(C)(C)c1ccc(-c2nnc(SCC(=O)c3ccc4c(c3)OCCO4)o2)cc1,-4.2,1.4,i,100*,-5.1,-4.5
O=C(COc1ccccc1)N1N=C(c2cccnc2)CC1(O)C(F)(F)F (configuration not stated),1.4,2.5,i,i,8.1,-18.3
CC1=NN(c2ccc(C(=O)O)cc2)C(=O)/C1=C/c1ccc(-c2ccccc2F)o1,-0.5,-5.0,i,100*,-3.7,.
Cc1ccc(C(=O)CCS(=O)(=O)c2ccc(Br)cc2)cc1,2.1,2.9,i,i,5.6,.
Cn1c(SCc2ccc(F)cc2)nnc1-c1cccs1,1.3,-1.1,i,i,-7.0,-16.3
CCN(CC)c1ccc(NC(=O)COC(=O)/C=C/c2nc3ccccc3s2)cc1,3.1,-12.0,i,i,-1.3,-2.2
O=C1NC2(CCCCO2)CO1 (configuration not stated),7.3,5.0,-11.3*,i,-3.2,.
Cc1ccc(-c2noc(CCC(=O)N3CCN(c4cccc(C(F)(F)F)c4)CC3)n2)cc1,3.4,-3.3,i,25*,0.0,3.4
CCOc1ccc(Oc2ccc(Cl)cc2NC(=O)CCNC(C)=O)cc1,-2.2,6.5,i,i,11.5,-8.1
SMILES,m5-HT2A agonist,NOD2-RIPK2 inh,ANO1 activ,TMEM16A inh,TLR9-MyD88 inh,TLR4 MyD88 comp
COc1ccc(NS(=O)(=O)c2ccc(-n3nnc4ccccc43)c([N+](=O)[O-])c2)cc1,-15.3,-5.4,i,25*,-10.2,1.3
CCOc1ccc(C2OC34CCCCC3C(C#N)(C#N)C2(C#N)C(=N)O4)cc1OC (configuration not stated),0.8,-96.9,-5.05*,i,0.0,-7.2
COc1ccccc1N1CCN(C(=O)c2oc3cc(C)cc(C)c3c2C)CC1,-0.7,-5.8,i,25*,-8.4,-8.3
CCC(C)Sc1nc2c(c(=O)[nH]c(=O)n2C)n1Cc1ccc(Cl)cc1 (configuration not stated),3.2,3.5,i,i,-8.3,-3.9
CCN(CC(=O)Nc1c(F)cccc1F)C(=O)/C=C/c1ccc(S(=O)(=O)N2CCCCCC2)cc1,-1.1,3.4,i,25*,-4.4,.
COc1cc2c(cc1OC)/C(=C/C(=O)c1ccc(F)cc1)NCC2,-1.8,3.4,i,i,5.3,.
Cc1[nH]c2ccccc2c1C(=O)CSC(=S)N1CCCCC1,-1.3,-7.1,-11.7*,i,4.3,-4.8
Cc1ccc(S(=O)(=O)N2[C@@H](c3cccc(Cl)c3)C(C(=O)O)=CC[C@H]2c2cccc(Cl)c2)cc1,5.2,-20.1,i,100*,-1.8,.
O=C(CSc1nc(Cc2ccccc2)nc2ccccc12)c1ccc2c(c1)OCCO2,19.4*,4.3,i,i,3.4,2.0
CCOC(=O)c1cccnc1SCc1cc(=O)n2ccccc2n1,4.5,0.1,i,25*,-4.4,-1.5
CC1CCCN(C(=O)COC(=O)CSc2ccc(C(N)=O)cc2[N+](=O)[O-])C1 (configuration not stated),8.2,0.9,i,i,4.5,.
O=C(CCN1C(=O)/C(=C\C=C\c2ccccc2)SC1=S)Nc1ccccc1C(=O)O,6.5,4.4,i,25*,-5.5,.
O=C(O)C(NS(=O)(=O)c1ccccc1)C(O)c1ccccc1 (configuration not stated),-3.4,5.9,i,i,6.9,.
Cc1ccc(N2CC(C(=O)N3CCc4ccccc43)CC2=O)cc1 (configuration not stated),-3.2,-8.3,i,i,0.5,-3.3
CC(=O)CSc1nnc(-c2ccc3c(c2)OCO3)o1,-2.7,-8.7,-15.9*,i,9.7,10.1
CC(C)(CNC(=O)c1ccc(NS(=O)(=O)c2ccc(F)c(F)c2)cc1)N1CCOCC1,-1.1,0.1,i,i,1.7,.
O=C(Cn1sc2ccccc2c1=O)NC12CC3CC(CC(C3)C1)C2,7.8,8.8,i,i,21.4*,-4.1
O=C(CSc1ccc2nnc(-c3ccncc3)n2n1)Nc1ccc2c(c1)OCCO2,4.8,-8.1,i,i,6.0,-5.5
O=c1cc(C(F)(F)F)[nH]c2c(C(F)(F)F)cccc12,2.6,-3.5,i,100*,-10.8,-5.5
Cc1ccc(CSc2nnc(SCC(=O)N/N=C/c3c[nH]c4ccccc34)s2)cc1,2.6,-11.4,i,.,6.4,7.4
Cc1ccc(C)c(-c2cc(C(=O)NNC(=S)NCC(C)C)c3ccccc3n2)c1,-3.4,-6.2,i,100*,-12.0,10.6
O=C(NCC1(c2ccccc2)CCCC1)C1(c2ccccc2)CCCC1,-1.8,-0.6,i,100*,-8.1,8.7
